Screening data deposited in PubChem by Broad Institute.
Wnt bcat act: activates Wnt/beta-catenin signaling in a reporter cell assay; activator, plate reader; activation, % at 9.35 µM; 300,000 compounds, 1.2% hits; in the data active = activation above about 30%, passing the limit was not always enough; inconclusive = no clear call, values can overlap the other calls;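 also: 0% = neutral control wells and 100% = positive control wells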
MITF TRPM1 HTS: increases MITF-driven TRPM1 promoter luciferase signal; 300,000 compounds, 0.75% hits; SK-MEL-5 TRPM1-promoter luciferase, 24 h; % of positive control, neutral wells = 0; activation, % at 12.5 µM;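 active = mean activation of at least 80% with every replicate also reaching 80%; inconclusive = mean reaches 80% but some replicate falls short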;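 also: 0% = neutral control wells and 100% = parthenolide positive control wells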
C2C12 statin: protects C2C12 myotubes from simvastatin toxicity; AID 602340; 330,000 compounds, 0.78% hits; ATP luminescence, 48 h; scaled: DMSO 0, geranylgeraniol control 100; rescue of ATP level, % at 7.49 µM;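 active = mean ATP rescue above about 67%, or every replicate alone reaching that limit, limit read from the data, passing the limit was not always enough; inconclusive = no clear call, values can overlap the other calls; inactive = mean under the limit and some replicate under it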;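 also: myotubes were challenged with 10 µM simvastatin during compound exposure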
esBAF inh: inhibitors of esBAF chromatin remodeling in mouse ES cells; reporter increase, % at 12.5 µM; 350,000 compounds, 2% hits; Bmi1-luciferase knock-in reporter, 24 h; 100% = twice the neutral-well signal; AID 602393; in the data active = activation above about 40%; inconclusive = no clear call, values can overlap the other calls;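 also: 0% = median of the plate's neutral control wells and 100% = double that signal; a rise in the Bmi1 reporter signal indicates esBAF inhibition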
MITF TRPM1 inh: MITF TRPM1 promoter inhibition in SK-MEL-5 cells; SK-MEL-5 TRPM1 promoter luciferase, 24 h; inhibition, % at 12.5 µM; 330,000 compounds, 0.83% hits;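 active = mean inhibition across replicates of 60% or more, whatever share of single replicates reaches that level; inconclusive = some that reach 60%, reason not given; inactive = mean inhibition across replicates below 60%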
LMP1 NFkB inh: Epstein-Barr LMP1 NF-kappaB reporter inhibition; LMP1-induced NF-kappaB luciferase reporter cells, luminescence; inhibition, % at 12.5 µM; 350,000 compounds, 0.69% hits; in the data active = inhibition above about 41%; inconclusive = no clear call, values can overlap the other calls;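 also: 0% = neutral control wells and 100% = reference inhibitor control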
The depositor's hits bear a star; ? = inconclusive; . = not tested or not shown; ! = not active in a repeat. This is a sample that favours compounds with a hit; in the whole collection about 4% have one here.

SMILES	Wnt bcat act	MITF TRPM1 HTS	C2C12 statin	esBAF inh	MITF TRPM1 inh	LMP1 NFkB inh
COCn1c(COc2ccc3ccccc3c2)nc2ccccc21	.	?	-31	79*	-81	-58
COc1ccc(NC(=O)C2CCCO2)cc1 (configuration not stated)	1	.	2	2	-7	-11
Cc1cccc(Nc2ncc3c(n2)CC(c2ccco2)CC3=O)c1 (configuration not stated)	1	17	9	15	-15	-2
CCOC(=O)C1(Cc2ccccc2)CCCN(C(=O)C=C(C)C)C1 (configuration not stated)	4	88*	7	60*	-79	-14
CC(=O)c1cccc(NC(=O)NC2CCCCC2)c1	1	27	1	22	-19	-6
COc1ccc(CCNC(=O)c2ccc(N3CCCC3=O)cc2)cc1	.	11	114*	9	-10	2
NC(=S)c1ccc(OCCCc2ccccc2)cc1	37*	.	6	71*	.	-28
C[C@H](CO)N1C[C@H](C)[C@@H](CN(C)Cc2ccc(Oc3ccccc3)cc2)Oc2ccc(NC(=O)Nc3cccc4ccccc34)cc2CC1=O	.	.	74*	-8	.	.
Cc1c(C(=O)Nc2nccs2)oc2ccc(F)cc12	38*	34	-16	-12	-30	-10
COc1ccc(-n2nc3c(N4CCC(C(=O)NCc5ccco5)CC4)nnc(C)c3c2C)cc1	.	0	3	-1	0	3
NC1=NC(=O)/C(=C/c2ccc(Br)cc2)S1	0	3	11	0	1	74*
COc1ccc(/C=C2\CCC(C3CCCC3)C2=O)cc1OC (configuration not stated)	33*	74	-4	30	-73	-3
CSc1nsc(SCCN2C(=O)c3ccccc3C2=O)n1	.	10	5	2	-10	8
O=C(/C=C/Nc1cccc([N+](=O)[O-])c1)c1cccs1	.	.	9	73*	-17	-50
CC1(c2nnnn2Cc2ccccc2)CCC(=O)N1Cc1cccc(C(F)(F)F)c1 (configuration not stated)	-3	.	.	.	.	.
CC(=O)Nc1ccc(-c2ccnc3c2CC(C)(C(=O)Nc2ccc(Cl)c(C(F)(F)F)c2)O3)cc1 (configuration not stated)	-13	.	18	13	.	.
Cc1c(OCC(=O)NC2CC(C)(C)NC(C)(C)C2)ccc2c3c(c(=O)oc12)CCC3	0	-1	-5	0	4	-6
Cc1cccc(CN2C(=O)/C(=C\c3ccc(C(=O)NCCN4CCOCC4)cc3)Sc3ccccc32)c1	.	-2	46	-5	-2	6
CC(=O)Nc1cccc(-c2csc(C(O)c3ccccc3)n2)c1 (configuration not stated)	-1	.	2	49*	.	.
Cc1csc(NC(=O)c2cc(C)nc3ccccc23)n1	1	-6	.	.	10	-9
CCCCN(CCCC)S(=O)(=O)c1ccc(NC(=O)CN2CCOCC2)cc1	-3	0	130*	-3	1	-5
CC(C)(C)c1ccc(/C=C/C(=O)Nc2cccnc2)cc1	31*	108*	-15	26	-104	-31
Cc1ccc(S(=O)(=O)N(CC(=O)N2CCOCC2)c2ccc(Br)cc2)cc1	-1	-2	2	-2	-2	-1
O=C1CC(c2ccco2)CC(O)=C1C=Nc1cc(Cl)cc(Cl)c1 (configuration not stated)	.	10	.	.	-9	6
N#CC1=C(c2ccccc2)/C(=C/c2ccccc2)OC1=O	.	-92	.	.	92*	13
SMILES	Wnt bcat act	MITF TRPM1 HTS	C2C12 statin	esBAF inh	MITF TRPM1 inh	LMP1 NFkB inh
CC1CCCCN1C(=O)CSc1nnc(-c2cccs2)o1 (configuration not stated)	22	?	-3	18	-82	-8
Cc1ccc(C(=O)NCCn2cc(SCC(=O)N3CCOCC3)c3ccccc32)cc1	-4	.	-8	53*	.	-4
O=C(Cc1ccccc1)N[C@H]1CC[C@@H](CC(=O)N2CCCCC2)O[C@H]1CO	.	.	1	1	.	.
COc1ccc(/C=C/C(=O)Oc2ccc(/C=N/NC(=O)c3ccccc3)cc2)cc1OC	.	1	-2	47*	-2	-7
Oc1ccc(CNc2ccccc2F)c2cccnc12	-3	-67	1	1	65*	8
O=C(CCS(=O)(=O)Cc1ccccc1)NC1CCCCC1	-2	7	.	-5	-8	2
Cc1cc(NC(=O)CCC(=O)N(C2CC2)C2(C(=O)NC3CCCC3)CCC(C)CC2)no1 (configuration not stated)	-2	-6	.	.	3	-2
CS(=O)(=O)N(CCc1ccccc1)CC(N)=O	.	0	102*	-8	1	-4
Cc1cc(C)nc(SCc2cn3ccccc3n2)n1	4	17	14	6	-19	-3
Cc1ccc(NC(=O)COC(=O)C2COc3ccccc3O2)cc1S(=O)(=O)N1CCOCC1 (configuration not stated)	.	-5	-1	7	8	-8
O=C1NC(=S)S/C1=C\C=C\c1ccc([N+](=O)[O-])o1	-8	-90	.	.	90*	-48
Cc1ccc(NCc2ccccc2O)cc1C	11	52	-1	68*	-46	-3
Cc1cc(C)nc(Nc2n[nH]c(-c3ccc(C(C)(C)C)cc3)n2)n1	3	20	-11	55*	-22	-3
COc1ccccc1C(=O)N1CCCC(C)(C(=O)NS(=O)(=O)C2CC2)C1 (configuration not stated)	-11	.	4	1	.	.
CCCC1=Nc2cc(C(=O)NCCN3CCOCC3)ccc2Sc2ccc(C)cc21	-3	3	6	2	4	3
Cc1nc2nc(COc3ccccc3)nn2c(C)c1Cl	0	.	73*	17	-15	-1
CC1(C)NC(=O)N(CCOCCSc2ccccc2)C1=O	0	17	-9	61*	-15	-7
CCCC#Cc1cnc2c(c1)C(=O)N([C@H](C)CO)C[C@@H](C)[C@H](CN(C)C(=O)Nc1cc(F)ccc1F)O2	.	.	-3	5	.	.
COc1ccc(CCN=C(N)C(C)c2ccccc2)cc1OC (configuration not stated)	0	-7	-9	-9	10	-6
CO[C@H]1CN(C)C(=O)c2cc(NC(=O)C3CC3)ccc2OC[C@H](C)N(Cc2cccnc2)C[C@@H]1C	.	.	10	4	.	.
CCCOc1cccc(C(=O)N(Cc2ccc(OC)c(OC)c2)C2CCS(=O)(=O)C2)c1 (configuration not stated)	.	0	15	-6	1	-16
COc1cccc(N2CCN(C(=S)NCCc3ccccc3)CC2)c1	6	-1	.	.	3	-3
CC1CCCC(NCC(O)COC(c2ccc(F)cc2)c2ccc(F)cc2)C1C (configuration not stated)	-1	-85	-8	2	86*	-16
Cc1nn(-c2ccc(N3CCCCC3)nn2)c(C)c1CCC(=O)Nc1cccc(F)c1	19	97*	9	64*	-87	-29
CCSc1ccc(/C(N)=N/OC(=O)c2cccs2)cn1	29	108*	-7	57*	-111	-19
Nc1ccc2c(c1Br)Cc1ccccc1-2	27	-1	7	34	-1	-21
